The panel holds about 83,000 compounds, 20% with a hit somewhere; the sample as a whole holds those more often.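 In brief: 96-well plates, 48 h treatment, single concentration, percent growth endpoint.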 Values without a mark were called inactive. Activity calls are given as the source filed them. The calls were made as follows: active = growth percent below 10; inactive = the rest.
Columns and labels:
Experiment in all cases: NCI-60 one-dose screen, 48 h (100 = growth as untreated, 0 = no growth, -100 = all killed)
Settings in all cases: 10 µM unless noted
NCI-H23 lung = system: NCI-H23 lung
NCI-H226 lung = system: NCI-H226 lung
NCI-H322M lung = system: NCI-H322M lung
HOP-62 NSCLC = system: HOP-62 NSCLC
NCI-H460 lung = system: NCI-H460 lung
HOP-92 NSCLC = system: HOP-92 NSCLC
NCI-H522 lung = system: NCI-H522 lung
A549/ATCC NSCLC = system: A549/ATCC NSCLC
786-0 renal = system: 786-0 renal
COLO 205 colon = system: COLO 205 colon
DU-145 prostate = system: DU-145 prostate
K-562 leukemia = system: K-562 leukemia
MALME-3M melanoma = system: MALME-3M melanoma
MDA-MB-231 breast = system: MDA-MB-231 breast
SF-268 CNS = system: SF-268 CNS
SF-295 CNS = system: SF-295 CNS
SF-539 CNS = system: SF-539 CNS
UACC-257 melanoma = system: UACC-257 melanoma
M14 melanoma = system: M14 melanoma
RXF 393 renal = system: RXF 393 renal

SMILES	growth (NCI-H23 lung) [%]	growth (NCI-H226 lung)	growth (NCI-H322M lung) [%]	growth (HOP-62 NSCLC)	growth (NCI-H460 lung) [%]	growth (HOP-92 NSCLC)	growth (NCI-H522 lung) [%]	growth (A549/ATCC NSCLC)	growth (786-0 renal)	growth (COLO 205 colon) [%]	growth (DU-145 prostate) [%]	growth (K-562 leukemia)	growth (MALME-3M melanoma)	growth (MDA-MB-231 breast)	growth (SF-268 CNS) [%]	growth (SF-295 CNS) [%]	growth (SF-539 CNS)	growth (UACC-257 melanoma) [%]	growth (M14 melanoma) [%]	growth (RXF 393 renal)
Cc1cc2nc3c(=O)[nH]c(=O)nc-3n(CC=O)c2cc1C	108	91%	110	106%	106	293%	107	115%	105%	128	116	96%	112%	106%	99.5	92.2	93.6%	159	109	
C#CC[C@@H]1C[C@]2(C)[C@H]3CC[C@@H]4[C@H]5C(C(=C)C)CC[C@]5(C(=O)NCCN(CCN)CCN)CC[C@@]4(C)[C@]3(C)CC[C@H]2C(C)(C)[C@H]1OC(C)=O (stereo partly specified)	77.3	65.9%	71.4	83.3%	81.8	66.3%	61.7	53.4%	90.3%	69.3	95.1	2.56% (active)	85.7%	33%	87.6		95.2%	109	91.3	-66.1% (active)
N#CC1=C(N)Oc2nc[nH]c(=O)c2C1c1cccs1 (stereo unspecified)	110	89%	105	105%	106	102%	97.6	95.7%	103%	106	107	104%	112%	106%	108		101%	98.4	111	97.8%
CC(=O)Nc1ccc(Cl)cc1Cl	111	95.5%	114	110%	114	107%	89.4	95.3%	106%	130	111	64.9%	112%	100%	97.4	83.8	98.3%	124	102	
COc1cc2c(cc1OC)C(=O)OC2	118	93.4%	116	113%	110	75.5%	111	104%	114%	134	109	118%	124%	102%	100	102	97%	13.3		
Cc1cccc(C(=O)O)n1	123	93.9%	108	106%	105	6.89% (active)	90.8	102%	112%	114	116	102%	111%	120%	107	98	99.7%	105	108	
COc1ccc2nc(C)cc(Nc3ccccc3O)c2c1	100	0.475% (active)	59.9	-61.9% (active)	20.6	-23.7% (active)	47.3	3.25% (active)	-67% (active)	89.9	63.9	6.3% (active)	-12.4% (active)	9.5% (active)	64.8		-72.7% (active)	75.1	81.8	-41.7% (active)
Cc1nc([C@H]2CC[C@H]3[C@@H]4CCC5=CC(=O)CC[C@]5(C)[C@H]4CC[C@]23C)cs1	49.9	76.9%	116	104%	41.5	85%	22	63.3%	62.7%	97.5	99.7	18%	99.5%	97.4%	91.7	46.1	93.4%	39.2	74.1	

Reference: PubChem BioAssay (NCI)
